Bioassay records from PubChem BioAssay.
DT40 TDP1 CPT = qHTS for Inhibitors of human tyrosyl-DNA phosphodiesterase 1 (TDP1): qHTS in cells in presence of CPT; chicken DT40 Tdp1-/-;hTDP1 cells + 20 nM CPT, ATP luminescence, 48 h; Potency, µM (top dose mostly 46.2 µM), inactives show at the highest dose activity change, negative = growth inhibition, hits mostly inhibitors; 420,000 tested, 12% active; further: on the % scale 0 is the no-effect control and ±100 the full control effect; nearly all actives have a fitted effect of over 55% in size
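Chicken DT40 Tdp1-/- cells stably complemented with human TDP1 were seeded at 400 cells/well in medium containing 20 nM camptothecin, exposed to pin-transferred compounds, and grown at 37 °C for at least 48 hr. Viability was read as ATP luminescence.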
DT40 TDP1 no CPT = qHTS for Inhibitors of human tyrosyl-DNA phosphodiesterase 1 (TDP1): qHTS in cells in absence of CPT | DT40 Tdp1-/- hTDP1 cells, no CPT, ATP luminescence, 48 h | Potency, µM (series often up to 46.2 µM), without a hit: top-dose activity change, negative = growth inhibition, actives largely listed as inhibitors | 420,000 tested, 15% active | AID 686978, 2013; further: on the % scale 0 is the no-effect control and ±100 the full control effect; nearly all actives have a fitted effect of over 55% in size
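Growth of hTDP1-complemented DT40 Tdp1-knockout cells is measured by ATP luminescence after at least 48 hr compound exposure at 37 °C, with DMSO substituting for the 20 nM CPT used in the parallel screen.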
HT1080 IDH1KD tx = qHTS for induction of synthetic lethality in tumor cells producing 2HG: qHTS for the HT-1080-IDH1KD cell line; HT-1080 IDH1 knockdown viability, ATP luminescence, 48 h; Potency, µM (doses to about 46.1 µM), for the others: at the highest dose activity, negative = toxicity, actives largely listed as cytotoxic; 360,000 tested, 2% active;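 further: 0% = DMSO wells and -100% = cell-free medium wells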
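Assay cells: HT-1080 with IDH1 knockdown, 750 per well, RPMI/5% FBS. Exposure: 48 h at 37 °C following 2 h pre-incubation. Read: CellTiter-Glo luminescence; fitted concentration-response, curve class assigned.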
TGFb inhibitor = qHTS for Inhibitors of TGF-b; Potency, µM (series often up to 46.1 µM), without a hit: at the top dose activity, negative = inhibition, hits mostly inhibitors; HepG2 CAGA-GFP TGF-b/SMAD3 reporter, GFP fluorescence, 18 h; TGF-beta stimulated, 500 pg/mL final; 410,000 tested, 1.2% active; AID 588855, 2011; further: on the % scale 0 is the no-effect control and ±100 the full control effect; nearly all actives have a fitted effect of over 65% in size
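Smad-responsive CAGA-GFP expression was quantified in HEPG2 cells exposed to compounds and 500 pg/mL final TGF-beta for 18 h at 37 degrees C; unstimulated wells defined full inhibition.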
HepG2 tox = qHTS for Inhibitors of TGF-b: Cytotox Counterscreen; HepG2 CAGA-GFP viability, ATP luminescence, 18 h; Potency, µM (titrated, usually from 46.1 µM), without a hit: at the top dose activity change, negative = cytotoxicity, most hits filed as cytotoxic; 410,000 tested, 0.76% active
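HepG2 CAGA-GFP cells (1000/well, DMEM with 1% FBS) received compound, then TGF-beta at 500 pg/mL final, and were incubated 18 hours at 37 degrees C. Viability was read by CellTiter-Glo luminescence. Media-only wells were set as complete cell-killing and DMSO as no toxicity.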
HT1080-NT tox = qHTS for induction of synthetic lethality in tumor cells producing 2HG: qHTS for the HT-1080-NT fibrosarcoma cell line | HT-1080-NT fibrosarcoma viability, CellTiter-Glo ATP luminescence, 48 h | Potency, µM (top dose mostly 46.1 µM), without a hit: at the highest dose activity, negative = less viability, most hits filed as cytotoxic | 360,000 tested, 1.6% active | AID 686970, 2013;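 further: NT is the 2HG producing partner of a matched IDH1 knockdown line; 0% = DMSO-treated cells and -100% = media-only wells without cells; nearly all actives have a fitted effect of over 55% in size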
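750 cells/well, RPMI + 5% FBS; 2 h settle, compound pin-transfer, 48 h at 37 degrees C. CellTiter-Glo 10 min RT, luminescence. Normalized to DMSO and media-only wells.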
* hit, by the source's call; ? = inconclusive; / = no result given. Hits are enriched below; roughly 17% of the tested compounds scored in any of these assays. The call rests on the fitted dose curve; in most records, active means well fitted curve in the direction sought with a large enough effect; inconclusive means small, poorly fitted or top-dose-only effect, or another doubt; inactive means no such curve, though single readings can be large; an effect the other way counts as inactive or inconclusive. Potency means the concentration at half of the fitted maximal effect.

SMILES	DT40 TDP1 CPT	DT40 TDP1 no CPT	HT1080 IDH1KD tx	TGFb inhibitor	HepG2 tox	HT1080-NT tox
Cc1cc(O)cc2c1C1CCC3(C)C(O)CCC3C1C=C2 (stereo not drawn)	?	21µM*	18µM*	39%	2%	?
Cc1cccc(Nc2nc(-c3cccs3)cs2)n1	?	23µM*	-28%	13µM*	-19%	-18%
CCOc1cc(/C=C2/C(=O)N(c3ccccc3)N=C2C)ccc1OC(=O)c1ccco1	?	?	3%	-7%	1%	4%
CS(=O)(=O)N1CCCc2cc(C(=O)Nc3cccc(C(F)(F)F)c3)ccc21	?	18µM*	/	-18%	-37%	/
COC(=O)[C@@H](Cc1c[nH]c2ccccc12)NCc1cccc(B(O)O)c1	-22%	-29%	-7%	5%	-7%	2%
Oc1ccc2c(c1)OCC1(O)Cc3cc(O)c(O)cc3C21 (stereo not drawn)	6.5µM*	6.5µM*	-16%	63%	4%	-11%
O=C(NCCCNC(=O)c1cnccn1)c1ccc(Cl)cc1	23%	2%	7%	11%	4%	8%
C[C@H](NC(=O)c1nc[nH]c1C(=O)NCC(=O)OC(C)(C)C)C(=O)OC(C)(C)C	?	?	-5%	-1%	7%	2%
O=C1CCCCC1(CCc1ccncc1)CCc1ccncc1	18µM*	12µM*	-4%	-17%	-17%	-3%
COC(=O)c1cc2oc3ccccc3c2n1Cc1c(C)cc(C)cc1C	-3%	-2%	/	/	-4%	/
O=C(Nc1ccc(N2CCOCC2)cc1)c1cnccn1	-10%	-10%	-20%	-4%	-8%	-3%
CC(C)Cc1ccc(-c2cc3nc(NCCOc4ccccc4)ccn3n2)cc1	?	?	?	?	-47%	-17%
O=C(N/N=C/c1cn(-c2ccccc2)nc1-c1cccs1)c1ccncc1	?	?	-14%	-4%	-12%	2%
O=C(NCC1CCCO1)c1[nH]c(C(F)(F)F)nc1-c1ccccc1 (stereo not drawn)	-5%	11%	9%	-7%	4%	-3%
O=C(COC(=O)CCNS(=O)(=O)c1ccccc1)NC1CC1	3%	1%	6%	-1%	5%	1%
COc1ccc(N2CCN(c3oc(/C=C/c4ccc(F)cc4)nc3C#N)CC2)cc1	-2%	8%	/	/	-19%	/
CC(NC(=O)C1CCN(Cc2ccc(Oc3ccccc3)cc2)CC1)c1cccc2ccccc12 (stereo not drawn)	23µM*	15µM*	10µM*	?	-56%	?
CCSc1nnc(CNC(=O)C23CC4CC(CC(C4)C2)C3)n1C1CCCCC1	23µM*	26µM*	2%	-18%	-28%	16%
CC(C)CN(C(=O)CSc1nc2ccccc2o1)c1c(N)n(Cc2ccccc2)c(=O)[nH]c1=O	18µM*	21µM*	-6%	?	5%	1%
CN(C(=O)c1cccc(COc2ccc(Cl)cc2Cl)c1)c1ccccc1	21µM*	?	-17%	0%	21%	-17%
CC(=O)c1ccc(N2CCN(C(=O)c3cc(-c4cccnc4)nc4ccc(Br)cc34)CC2)cc1	?	18µM*	2%	3%	-21%	-14%
CCOC(=O)Cn1nc(-c2ccccc2)nc1-c1ccccc1	-3%	-29%	1%	1%	-29%	-5%
COCCSc1nnc(NC(=O)CCS(=O)(=O)c2ccccc2)s1	7.3µM*	13µM*	23µM*	?	-25%	?
CCCCC(CC)CNC(=O)CCCCCn1c(=O)[nH]c2ccsc2c1=O (stereo not drawn)	?	23µM*	/	?	-21%	/
CCNC(=S)N/N=C/c1cccc(OCc2c(F)cccc2Cl)c1	?	16µM*	-15%	?	-26%	-16%
SMILES	DT40 TDP1 CPT	DT40 TDP1 no CPT	HT1080 IDH1KD tx	TGFb inhibitor	HepG2 tox	HT1080-NT tox
CCCOc1ccc2oc(=O)c3c(c2c1)CCCN3C(=O)CN(C)Cc1ccccc1	?	21µM*	-12%	13%	-31%	-15%
Cc1nc2ccccc2c(=O)n1/N=C/c1ccc(O)cc1	-2%	-9%	6%	-1%	-2%	-9%
O=C(CC(=O)Nc1cccc(F)c1)Nc1cccc(F)c1	?	?	-11%	-6%	20%	-1%
Cc1ccc(S(=O)(=O)N2[C@H](CC(=O)c3cccc4ccccc34)OC[C@@H]2C(C)C)cc1	?	?	-2%	/	/	-2%
COCCn1c(N2CCN(c3ccccc3)CC2)nc2c1c(=O)n(C)c(=O)n2C	-26%	?	7%	1%	-2%	12%
c1ccc2c(c1)[nH]c1c(N3CCC4(CC3)OCCO4)ncnc12	16µM*	7.3µM*	?	?	-5%	-28%
O=C(c1cc(Cl)nc2ccccc12)N(Cc1nnc(-c2ccccc2Cl)o1)C1CC1	16µM*	21µM*	-10%	-2%	-28%	-6%
Cc1nc2ccc(NS(=O)(=O)c3ccc(Br)cc3)cc2s1	13µM*	5.2µM*	-3%	-26%	-13%	-6%
O=c1c(-c2ccccc2)nc2cnc(N3CCOCC3)nc2n1-c1ccccc1	4%	-4%	/	/	/	/
CCCCn1c(=N)n(CC(=O)c2ccc(Br)s2)c2ccccc21	5.2µM*	4.1µM*	?	?	-103%	?
COCCCn1c(=O)c2sccc2n(Cc2cccc(F)c2)c1=O	-20%	-15%	11%	0%	12%	-1%
O=C(Nc1ccnn1C1CCN(Cc2c[nH]c3ccccc23)CC1)c1ccccc1	-23%	-25%	-17%	1%	-9%	-29%
CCOC(=O)C1=C(C)Nc2nc(=S)[nH]n2C1c1ccc(Cl)cc1 (stereo not drawn)	?	?	-3%	2%	-10%	-3%
COc1ccc(OCC(=O)Nc2cc3oc4ccccc4c3cc2OC)cc1	9%	-29%	27%	2%	1%	20%
